Experimental findings from PubChem BioAssay (EPA / NIEHS) are described below.

By AC50 is commonly meant the midpoint of the concentration-response curve, whichever way the signal moves.

The source made the active and inactive calls. How the source made its calls: active means hit-call score of the fitted dose curve at least 0.9, where 1 is the maximum; inactive means score below 0.9.

Holding throughout (conditions): mRNA level, 48 h; actives raise or lower the signal
Read-out in experiment [1]: Cytochrome P450 (CYP2B6), CYP2B6 (gene 1555)
As to the kind of experiment: LTEA_HepaRG_CYP2B6: Life Technologies and Expression Analysis (LTEA) Assay for Cytochrome P450 (CYP2B6) using HepaRG (AID 2283481). Put shortly: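 HepaRG cells plated 48 h, switched to serum-free induction medium, then dosed 48 h (8 points, half-log from 100 uM, 0.5% DMSO). RNA isolated; CYP2B6 expression measured by qRT-PCR; gain or loss fitted relative to DMSO.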

Read-out in experiment [2]: Cytochrome P450 2C19 (Homo sapiens) (UniProt P33261)
As to the kind of experiment: LTEA_HepaRG_CYP2C19: Life Technologies and Expression Analysis (LTEA) Assay for CYP2C19 using HepaRG (AID 2283482). The procedure, abridged:
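Transcript levels of CYP2C19 were quantified by qRT-PCR after HepaRG cells were treated for 48 hours with test chemicals up to 100 uM (eight half-log concentrations, 0.5% DMSO vehicle). Gain or loss of signal was fitted relative to DMSO.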

Read-out in another experiment: CYP2C8 (gene 1558)
As to the kind of experiment: LTEA_HepaRG_CYP2C8: Life Technologies and Expression Analysis (LTEA) Assay for CYP2C8 using HepaRG (AID 2283483). The procedure, abridged: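 Differentiated HepaRG cells in serum-free induction medium exposed 48 h in duplicate to 8 half-log concentrations from 100 uM in 0.5% DMSO. CYP2C8 mRNA by qRT-PCR normalized to ACTB, GAPDH, POLR2A; bidirectional fit versus DMSO.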

Read-out in the next experiment: CYP4A11 (gene 1579)
The experiment can be described thus: LTEA_HepaRG_CYP4A11: Life Technologies and Expression Analysis (LTEA) Assay for CYP4A11 using HepaRG (AID 2283486). Put shortly:
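HepaRG, 48 h chem exposure, 8 conc (100 uM top, half-log), 0.5% DMSO vehicle; qRT-PCR readout, housekeeping-gene normalized; bidirectional curve fit vs DMSO baseline.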

Read-out in experiment [3]: DNA damage-inducible transcript 3 (DDIT3), DDIT3 (gene 1649)
As to the kind of experiment: LTEA_HepaRG_DDIT3: Life Technologies and Expression Analysis (LTEA) Assay for DNA damage-inducible transcript 3 (DDIT3) using HepaRG (AID 2283488). The procedure, abridged:
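HepaRG cells, 48 h after plating, exposed 48 h in serum-free induction medium to 8 half-log concentrations up to 100 uM in 0.5% DMSO, in duplicate. DDIT3 mRNA measured by TaqMan qRT-PCR, normalized to ACTB, GAPDH and POLR2A. Fitted bidirectionally against DMSO.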

Read-out in experiment [4]: Pro-epidermal growth factor (Homo sapiens) (UniProt P01133)
As to the kind of experiment: LTEA_HepaRG_EGF: Life Technologies and Expression Analysis (LTEA) Assay for Epidermal growth factor (EGF) using HepaRG (AID 2283489). The procedure, abridged: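 HepaRG, 48 h dosing, 100 uM top, half-log x8, 0.5% DMSO. Readout: TaqMan qRT-PCR (Fluidigm array), housekeeping-normalized. Gain or loss of signal fit vs DMSO.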

Read-out in experiment [5]: Early growth response protein 1 (EGR1) transcription factor, EGR1 (gene 1958)
The experiment can be described thus: LTEA_HepaRG_EGR1: Life Technologies and Expression Analysis (LTEA) Assay for Early growth response protein 1 (EGR1) transcription factor using HepaRG (AID 2283490). Put shortly: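 Differentiated HepaRG cells in serum-free induction medium exposed 48 hours, duplicate, to 8 half-log concentrations up to 100 uM in 0.5% DMSO. EGR1 mRNA measured by TaqMan qRT-PCR, normalized to ACTB, GAPDH, POLR2A; bidirectional fit versus DMSO.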

Read-out in experiment [6]: Cytochrome P450 3A7 (Homo sapiens) (UniProt P24462)
The experiment can be described thus: LTEA_HepaRG_CYP3A7: Life Technologies and Expression Analysis (LTEA) Assay for CYP3A7 using HepaRG (AID 2283492). The procedure, abridged: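 Human HepaRG liver cells, 48 h post-plating, switched to serum-free induction medium and exposed in duplicate for 48 h. Dosing: 100 uM top, half-log dilutions, 8 points, 0.5% DMSO vehicle. Read-out: CYP3A7 mRNA, gain or loss fitted against DMSO baseline.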

Read-out in a further experiment: CYP3A5 (gene 1577)
As to the kind of experiment: LTEA_HepaRG_CYP3A5: Life Technologies and Expression Analysis (LTEA) Assay for CYP3A5 using HepaRG (AID 2283493). The procedure, abridged: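 HepaRG cells, plated 48 h then in serum-free induction medium, dosed in duplicate for 48 h with eight half-log concentrations up to 100 uM in 0.5% DMSO. Gene mRNA by Fluidigm TaqMan qRT-PCR, normalized to ACTB, GAPDH, POLR2A.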

Read-out in experiment [7]: Fatty Acid-Binding Protein 1 (FABP1), FABP1 (gene 2168)
The experiment can be described thus: LTEA_HepaRG_FABP1: Life Technologies and Expression Analysis (LTEA) Assay for Fatty Acid-Binding Protein 1 (FABP1) using HepaRG (AID 2283494). Put shortly:
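Differentiated human HepaRG cells exposed 48 h in serum-free induction medium to eight half-log concentrations up to 100 uM (0.5% DMSO), duplicate. FABP1 mRNA by qRT-PCR, normalised to ACTB, GAPDH, POLR2A; bidirectional fitting against DMSO.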

Read-out in experiment [8]: Cytochrome P450 4A22 (Homo sapiens) (UniProt Q5TCH4)
The experiment can be described thus: LTEA_HepaRG_CYP4A22: Life Technologies and Expression Analysis (LTEA) Assay for Cytochrome P450 4A22 (CYP4A22) using HepaRG (AID 2283495). The procedure, abridged:
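Readout is CYP4A22 transcript induction or loss, quantified by qRT-PCR and normalized to ACTB, GAPDH and POLR2A. Human HepaRG cells receive test chemicals for 48 h at eight half-log concentrations from 100 uM in 0.5% DMSO.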

Read-out in experiment [9]: Cytochrome P450 7A1 (Homo sapiens) (UniProt P22680)
The experiment can be described thus: LTEA_HepaRG_CYP7A1: Life Technologies and Expression Analysis (LTEA) Assay for Cytochrome P450 7A1 (CYP7A1) using HepaRG (AID 2283496). Put shortly: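 HepaRG cells plated 48 h, then switched to serum-free induction medium and exposed in duplicate for 48 h to 8-point half-log series from 100 uM in 0.5% DMSO. CYP7A1 mRNA by qRT-PCR (TaqMan), normalized to ACTB/GAPDH/POLR2A; bidirectional fit versus DMSO.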

Read-out in experiment [10]: Glutathione S-Transferase (GSTA2), GSTA2 (gene 2939)
As to the kind of experiment: LTEA_HepaRG_GSTA2: Life Technologies and Expression Analysis (LTEA) Assay for Glutathione S-Transferase (GSTA2) using HepaRG (AID 2283497). The procedure, abridged:
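Differentiated human HepaRG cells were exposed in duplicate for 48 h in serum-free induction medium, 8 points from 100 uM top in half-log steps, 0.5% DMSO. GSTA2 mRNA was measured by TaqMan qRT-PCR, normalized to ACTB, GAPDH and POLR2A; bidirectional fit versus DMSO.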

Read-out in experiment [11]: Glutamate-cysteine ligase catalytic (GCLC), GCLC (gene 2729)
As to the kind of experiment: LTEA_HepaRG_GCLC: Life Technologies and Expression Analysis (LTEA) Assay for Glutamate-cysteine ligase catalytic (GCLC) using HepaRG (AID 2283498). The procedure, abridged: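 Differentiated HepaRG cells exposed 48 h in serum-free induction medium, eight-point half-log series topping at 100 uM in 0.5% DMSO, duplicates. GCLC mRNA by qRT-PCR normalized to ACTB, GAPDH and POLR2A, fitted bidirectionally versus DMSO.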

Read-out in experiment [12]: growth arrest and DNA damage 45 (GADD45G), GADD45G (gene 10912)
The experiment can be described thus: LTEA_HepaRG_GADD45G: Life Technologies and Expression Analysis (LTEA) Assay for growth arrest and DNA damage 45 (GADD45G) using HepaRG (AID 2283499). Put shortly: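 Gain or loss of GADD45G mRNA, quantified by TaqMan qRT-PCR against three housekeeping genes, is fitted in both directions relative to 0.5% DMSO. Human HepaRG cultures receive test chemical for 48 h at up to 100 uM.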

Read-out in experiment [13]: Glutamate-cysteine ligase regulatory (GCLM), GCLM (gene 2730)
The experiment can be described thus: LTEA_HepaRG_GCLM: Life Technologies and Expression Analysis (LTEA) Assay for Glutamate-cysteine ligase regulatory (GCLM) using HepaRG (AID 2283500). The procedure, abridged: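 Differentiated HepaRG cells exposed 48 h in serum-free induction medium to eight half-log concentrations up to 100 uM (0.5% DMSO). GCLM mRNA by TaqMan qRT-PCR, normalized to ACTB, GAPDH and POLR2A; bidirectional fit versus DMSO.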

Read-out in the next experiment: CYP2E1 (gene 1571)
As to the kind of experiment: LTEA_HepaRG_CYP2E1: Life Technologies and Expression Analysis (LTEA) Assay for CYP2E1 using HepaRG (AID 2283485). Put shortly: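 HepaRG cells, plated 48 h, then exposed 48 h in serum-free induction medium to eight half-log concentrations from 100 uM in 0.5% DMSO, duplicate. CYP2E1 mRNA by qRT-PCR, normalized to ACTB/GAPDH/POLR2A; bidirectional fit versus DMSO.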

Read-out in experiment [14]: Ezrin (EZR), EZR (gene 7430)
The experiment can be described thus: LTEA_HepaRG_EZR: Life Technologies and Expression Analysis (LTEA) Assay for Ezrin (EZR) using HepaRG (AID 2283491). Put shortly: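 EZR transcript levels came from Fluidigm qRT-PCR and were normalized to three housekeeping genes after 48 h chemical exposure of HepaRG cells. Dosing used an 8-point half-log series with a 100 uM top concentration in 0.5% DMSO, tested in duplicate; both directions were fitted versus vehicle.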

Read-out in experiment [15]: Cytochrome P450 3A4 (Homo sapiens) (UniProt P08684)
The experiment can be described thus: LTEA_HepaRG_CYP3A4: Life Technologies and Expression Analysis (LTEA) Assay for CYP3A4 using HepaRG (AID 2283487). The procedure, abridged:
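Differentiated HepaRG cells, plated 48 h, then dosed 48 h in serum-free induction medium with 0.5% DMSO, 8 half-log concentrations up to 100 uM, duplicate. CYP3A4 mRNA by qRT-PCR, normalized to ACTB/GAPDH/POLR2A; bidirectional fit versus DMSO.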

Sequence of Cytochrome P450 3A7 (Homo sapiens) (P24462 whole entry, looked up): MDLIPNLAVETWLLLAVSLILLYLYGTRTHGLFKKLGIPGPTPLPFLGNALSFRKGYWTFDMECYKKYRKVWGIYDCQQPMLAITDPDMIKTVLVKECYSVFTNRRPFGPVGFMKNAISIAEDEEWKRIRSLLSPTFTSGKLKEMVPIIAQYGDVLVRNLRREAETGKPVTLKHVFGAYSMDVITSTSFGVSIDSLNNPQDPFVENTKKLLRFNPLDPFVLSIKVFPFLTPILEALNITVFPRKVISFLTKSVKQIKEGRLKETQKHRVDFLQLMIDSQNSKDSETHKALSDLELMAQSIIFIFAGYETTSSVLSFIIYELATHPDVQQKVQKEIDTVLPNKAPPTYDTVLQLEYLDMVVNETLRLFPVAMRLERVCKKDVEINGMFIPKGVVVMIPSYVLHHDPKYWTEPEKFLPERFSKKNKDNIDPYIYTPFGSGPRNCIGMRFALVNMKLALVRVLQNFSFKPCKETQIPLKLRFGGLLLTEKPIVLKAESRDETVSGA
Sequence of Cytochrome P450 2C19 (Homo sapiens) (P33261 whole entry, looked up): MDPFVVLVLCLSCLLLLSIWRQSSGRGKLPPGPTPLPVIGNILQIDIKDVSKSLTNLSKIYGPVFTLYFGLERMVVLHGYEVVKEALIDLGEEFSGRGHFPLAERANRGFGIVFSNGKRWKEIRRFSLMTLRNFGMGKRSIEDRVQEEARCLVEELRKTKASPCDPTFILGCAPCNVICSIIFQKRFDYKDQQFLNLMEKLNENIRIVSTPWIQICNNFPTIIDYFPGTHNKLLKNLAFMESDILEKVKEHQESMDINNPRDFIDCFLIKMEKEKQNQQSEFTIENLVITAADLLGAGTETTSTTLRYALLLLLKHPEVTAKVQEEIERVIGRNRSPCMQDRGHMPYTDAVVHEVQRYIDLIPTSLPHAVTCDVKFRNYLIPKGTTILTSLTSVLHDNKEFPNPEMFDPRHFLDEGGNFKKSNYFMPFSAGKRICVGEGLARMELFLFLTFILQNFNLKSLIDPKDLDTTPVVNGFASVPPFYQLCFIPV
Sequence of Cytochrome P450 3A4 (Homo sapiens) (P08684 whole entry, looked up): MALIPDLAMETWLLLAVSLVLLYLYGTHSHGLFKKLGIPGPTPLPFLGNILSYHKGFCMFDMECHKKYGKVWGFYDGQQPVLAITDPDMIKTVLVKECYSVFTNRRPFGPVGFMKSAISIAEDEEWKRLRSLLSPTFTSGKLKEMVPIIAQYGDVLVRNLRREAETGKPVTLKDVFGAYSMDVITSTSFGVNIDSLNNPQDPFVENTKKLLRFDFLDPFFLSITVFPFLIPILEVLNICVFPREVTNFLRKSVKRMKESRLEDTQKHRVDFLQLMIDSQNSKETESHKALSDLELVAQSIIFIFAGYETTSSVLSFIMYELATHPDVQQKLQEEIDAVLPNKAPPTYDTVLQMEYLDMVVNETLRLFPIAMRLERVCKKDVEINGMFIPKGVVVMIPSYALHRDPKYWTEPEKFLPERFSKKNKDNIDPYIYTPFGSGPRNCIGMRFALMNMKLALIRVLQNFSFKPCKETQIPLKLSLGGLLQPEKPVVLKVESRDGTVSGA

`c1ccc2c(c1)-c1cccc3c1c-2cc1ccccc13`: the molecule was classed as inactive in experiment [1], in experiment [4], in experiment [11] and in experiment [13]. Further, the AC50 in experiment [2] is 17.2 µM (active); in the experiment with CYP2C8 (gene 1558) it was 17.3 µM (active); with CYP4A11 (gene 1579) it was 26.1 µM (active); in experiment [3] it was 7.35 µM (active); in [5], 0.404 µM (active); in experiment [6] it was 13 µM (active). The half-maximal activity concentration (AC50) with CYP3A5 (gene 1577) is 5.37 µM (active); in experiment [7], 19.1 µM (active); in experiment [8], 29.1 µM (active); in experiment [9], 15.6 µM (active); in [10] it was 17.9 µM (active); in experiment [12], 14 µM (active).

As for `COc1cc2c(c(OC)c1OC)-c1ccc(OC)c(=O)cc1[C@@H](NC(C)=O)CC2`, the AC50 in [1] was 0.0986 µM (active); with CYP2C8 (gene 1558), 0.0951 µM (active); with CYP2E1 (gene 1571), 0.0817 µM (active); with CYP3A5 (gene 1577) it was 0.0995 µM (active); in experiment [7], 0.106 µM (active); in [8], 0.108 µM (active). The AC50 in [9] is 0.095 µM (active); in experiment [10] it was 0.107 µM (active); in [11], 0.0881 µM (active); in experiment [12] it was 0.0846 µM (active). The molecule was called inactive in experiment [3], in experiment [4], in experiment [5], in experiment [14] and in [13].

As to `Cc1nc(-c2ccccn2)ncc1C(=O)Nn1cc(C)c2cc(F)ccc21`, the concentration at half-maximal activity (AC50) in experiment [1] was 0.168 µM (active); in experiment [2] it was 1.02 µM (active); with CYP4A11 (gene 1579) it was 59.4 µM (active); in experiment [15], 1.57 µM (active); in experiment [6] it was 0.945 µM (active); in experiment [7], 6.97 µM (active). Also, the figures for the AC50 in experiment [8] and in [10] were 51.4 µM (active) and 65.5 µM (active), respectively. Besides, the outcome (in the experiment with CYP2C8 (gene 1558); in experiment [3]; in experiment [4]; in [14]; with CYP3A5 (gene 1577); in [9]) was inactive. Moreover, the result in [11], in [12] and in experiment [13] was inactive.
